Screens: PubChem BioAssay, National Center for Advancing Translational Sciences (NCATS)
Rab9 prom act: activates the Rab9 promoter. Huh7 Rab9 promoter-luciferase reporter, luminescence, 24 h. 320,000 compounds, 2.8% hits. Potency, µM (series often up to 9.22 µM), without a hit: top-dose activation, negative = inhibition, most hits filed as activators. AID 485297; further: % of control where 0% means no effect; nearly all actives have a fitted effect of over 60% in size
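Cells were plated at 1500 per well in reduced-serum medium with 10% FBS and left 2 h. Compound in DMSO was then added for 24 h at 37 °C. Reporter signal was read by luminescence after 10 min with luciferase detection reagent.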
FLuc modulator: inhibits or activates purified firefly luciferase, miR-21 counter-screen; purified FLuc, Km substrates, luminescence inhibition; Potency, µM (series often up to 57.5 µM), for the others: at the highest dose activity change, negative = inhibition, most hits filed as inhibitors; 360,000 compounds, 6.9% hits;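 further: plate controls were vehicle for no effect and reference inhibitor for full effect; nearly all actives have a fitted effect of over 55% in size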
Target sequence (P08659 whole entry, looked up): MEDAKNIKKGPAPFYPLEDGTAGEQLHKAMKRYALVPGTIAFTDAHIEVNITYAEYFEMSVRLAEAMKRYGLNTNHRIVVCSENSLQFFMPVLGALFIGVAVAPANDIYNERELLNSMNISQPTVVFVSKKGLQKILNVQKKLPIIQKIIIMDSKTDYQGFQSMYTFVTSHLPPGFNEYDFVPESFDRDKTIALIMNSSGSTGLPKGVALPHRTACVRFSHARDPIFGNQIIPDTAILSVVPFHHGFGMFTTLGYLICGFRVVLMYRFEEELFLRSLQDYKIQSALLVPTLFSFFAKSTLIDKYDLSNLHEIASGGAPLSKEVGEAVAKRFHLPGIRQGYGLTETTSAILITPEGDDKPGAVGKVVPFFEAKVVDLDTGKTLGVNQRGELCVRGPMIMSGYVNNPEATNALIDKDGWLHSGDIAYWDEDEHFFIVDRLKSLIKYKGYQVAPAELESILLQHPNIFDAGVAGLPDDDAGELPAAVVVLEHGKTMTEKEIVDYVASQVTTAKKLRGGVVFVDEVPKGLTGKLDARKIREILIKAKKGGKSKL
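Purified P. pyralis luciferase (10nM final) with 10uM D-luciferin and 10uM ATP (Km levels) in 50mM Tris acetate pH 7.5, 10mM Mg acetate, 0.01% Tween-20, 0.05% BSA; qHTS 6-point titration, ~60 µM downward; luminescence read.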
NPC1 promoter act: activators of NPC1 promoter. Huh7 NPC1 promoter luciferase reporter, 24 h. Potency, µM (series often up to 9.22 µM), for inactives: top-dose activation, hits mostly activators. 320,000 compounds, 2.4% hits. AID 485313; further: % of control where 0% means no effect; nearly all actives have a fitted effect of over 60% in size
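Luminescence read-out of NPC1 promoter-driven luciferase in stably transfected Huh7 cells; compounds delivered in DMSO and left 24 h at 37C, 5% CO2, qHTS titration format.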
ELG1 repair inh: blocks ELG1-dependent DNA repair in HEK293T cells. 330,000 compounds, 2.3% hits. HEK293T ELG1-luciferase reporter, luminescence, 16 h; DNA damage induced by 5-fluorouridine. Potency, µM (top dose mostly 46.1 µM), inactives show at the top dose activity change, negative = inhibition, usual class: inhibitors; further: on the % scale 0 is the no-effect control and ±100 the full control effect; nearly all actives have a fitted effect of over 55% in size
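Reporter activity after DNA damage by 5-fluorouridine is monitored. Compound-treated cells incubate 16 hr at 37 °C, then ONE-Glo is added for 30 min before luminescence reading.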
SMN2 splice up: enhancers of SMN2 splice variant expression. HEK293 SMN2-luciferase splicing reporter, luminescence, 30-36 h. Potency, µM (titrated, usually from 46.1 µM), for inactives: at the highest dose activity change, positive = activation, usual class: activators. 210,000 compounds, 2.8% hits; further: % of control where 0% means no effect; nearly all actives have a fitted effect of over 55% in size
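HEK293 cells carry an SMN2 […]–luciferase reporter in which exon 7 inclusion puts luciferase in frame. Cells were plated 10-12 h before compound addition, then incubated 30-36 h at 37C. ONE-Glo luminescence was read; sodium butyrate at 4.5 mM final served as control.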
ELG1 genotox: inducers of genotoxicity in HEK293T ELG1-luciferase cells. HEK293T ELG1-luciferase reporter, luminescence, 16 h. Potency, µM (highest dose often 46 µM), for the others: at the highest dose activity change, positive = activation, usual class: activators. 330,000 compounds, 1.3% hits. AID 504466; further: % of control where 0% means no effect; nearly all actives have a fitted effect of over 60% in size
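HEK293T cells expressing luciferase-tagged ELG1 were exposed to compound or DMSO vehicle for 16 hr at 37 °C and 5% CO2. Luciferase activity was then measured with ONE-Glo after 30 min at room temperature.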
* hit, by the source's call; ? = inconclusive; / = no result given; [ ] = another dose, or the depositor's remark. Rows were chosen to be rich in hits. Some 9.4% of all compounds tested hit in one or more screens of this group. The call rests on the fitted dose curve; in most records, active means well fitted curve in the direction sought with a large enough effect; inconclusive means small, poorly fitted or top-dose-only effect, or another doubt; inactive means no such curve, though single readings can be large; an effect the other way counts as inactive or inconclusive. Potency means the concentration at half of the fitted maximal effect.

SMILES	Rab9 prom act	FLuc modulator	NPC1 promoter act	ELG1 repair inh	SMN2 splice up	ELG1 genotox
COc1cccc(C(=O)Nc2ccncc2)c1	3%	-8%	-2%	-5%	/	-5%
CCOc1ccccc1CNS(=O)(=O)c1ccc2[nH]c(=O)ccc2c1	/	3%	/	/	/	/
O=C(O)c1nnsc1-c1ccc(-c2snnc2C(=O)O)cc1	/	/	/	/	-7%[9.22 µM]	/
COc1cc(OC)cc(-c2nc(-c3ccccc3)no2)c1	?	-14%[2.3 µM]	?	?	22µM*	?
Cc1ccc(CN2CCN(Cc3ccc(C)o3)[C@@H](C)C2)o1	/	/	/	/	-4%[9.22 µM]	/
O=C(NCCc1ccccc1)c1noc2c1CCCCC2	3.5µM*	8.5µM*	2.5µM*	?	?	?
CC(=O)Cc1nsc(NC(=O)c2ccc(-c3ccc(Cl)c(Cl)c3)o2)n1	-2%	11µM*	-1%	5%	3%	-3%
COc1ccccc1/C=N/NC(=O)c1cccc2ccccc12	-3%	-2%	-1%	13%	/	-2%
CCOCCn1c(CN(Cc2ccccc2)Cc2ccccc2)nc2c1c(=O)[nH]c(=O)n2C	-1%	6%	-3%	-27%	-14%	-5%
CC(C)Oc1ccc(OCCn2c(=S)[nH]c3c(N)ncnc32)cc1	-1%	27µM*	-3%	-4%	-27%	?
O=C(Nc1cccc(F)c1)N1CCC2(CCNCC2)CC1	/	/	/	/	-7%	/
COCCNC(=O)Cc1c(C)c2c(cc(C)c3c(C(C)(C)C)coc32)oc1=O	-8%	2.7µM*	-19%	6%	/	4%
C=CCCCC	/	/	/	/	-8%	/
Cc1ccc(OC(F)F)c(NC(=O)Nc2ccc3c(c2)OCO3)c1	6%	?	4%	-8%	/	-5%
CCOC(=O)c1cccc(NC(=O)/C=C/c2ccc([N+](=O)[O-])cc2)c1	8%	2.7µM*	3%	?	-56%	2%
O=C(O/N=C(\c1ccccc1)c1ccncc1)c1ccccc1Cl	-10%	-4%	-5%	-5%	3%	-2%
O=C(Nc1cc(NC(=O)c2ccccc2Cl)ccc1Cl)c1ccccc1	/	12µM*	/	/	24%	/
CCOc1cc(C(=O)NCCN2C(=O)S/C(=C\c3cccnc3)C2=O)cc(OCC)c1OCC	-1%	2%	-2%	18µM*	-16%	-10%
CCS(=O)(=O)Nc1ccc(-c2nc3cccnc3s2)cc1	0.71µM*	1.7µM*	0.79µM*	?	/	?
Cc1cccc(/C(N)=N/OC(=O)c2ccc(Cl)cc2Cl)c1	0.32µM*	0.48µM*	0.13µM*	?	5µM*	?
CC(C)(O)C(=O)N/N=C\c1ccc(OC/C=C/c2ccccc2)cc1	6%	0%	0%	?	/	4%
Cn1c(-c2nnn(-c3ccc(F)cc3)n2)cc2ccccc21	4µM*	1.3µM*	?	?	/	5.2µM*
Cc1cccc(OCC(=O)Nc2nccs2)c1C	0.35µM*	1.5µM*	0.35µM*	?	/	2.1µM*
COc1cc(C(=O)NCc2nc3cccnc3n2Cc2ccc(C)cc2)cc(OC)c1OC	/	-1%	/	/	/	/
CC(C)c1ccc(OCc2cc(=O)n3c(-c4ccccc4)csc3n2)cc1	/	0%	/	/	-20%	/
SMILES	Rab9 prom act	FLuc modulator	NPC1 promoter act	ELG1 repair inh	SMN2 splice up	ELG1 genotox
COc1ccc(CCNc2ncnc3cc(OC)c(OC)cc23)cc1OC	-4%	-4%	-16%	8.2µM*	-51%	-27%
CC1=C(C(=O)Nc2cccc(C(=O)NCc3ccc(F)cc3)c2)SCCO1	-10%	-18%	-4%	?	/	-3%
Cc1ccccc1S(=O)(=O)Cc1ccc(C(=O)N2CCN(c3cccc(Cl)c3)CC2)o1	/	-7%	/	/	-44%	/
COC(=O)[C@@H]1C[C@H]1[C@@H](NC(=O)Oc1ccc(F)cc1)c1ccccc1	/	/	/	/	-12%	/
Nc1ccccc1SCC(=O)N1CCc2ccccc21	?	17µM*	?	?	68%	?
COc1ccc2[nH]cc(CCNC(=O)Cc3ccc(F)cc3)c2c1	0%	6%	-3%	6%	/	-4%
CN(C)c1ccc(/C=C/c2ccncc2)cc1	?	?	?	?	?	16µM*
COC(=O)c1c(NC(=O)c2nc3nc(C)cc(C(F)F)n3n2)sc2c1CCC2	1%	-3%	-3%	23µM*	-29%	-7%
O=C(O)c1cccc(NC(=S)N/N=C/c2ccccc2OCc2ccc(Br)cc2)c1	18%	24µM*	27%	?	?	16%
COc1ccc(-n2c(C)nc3c(cnn3-c3ccc(Cl)cc3)c2=O)cc1	-8%	-9%	-11%	18µM*	-50%	-11%
O=C(Nc1ccccc1)C(=O)Nc1cccnc1	0.4µM*	3µM*	0.5µM*	?	/	?
COc1ccc(C(=O)O/N=C(/c2cccs2)C(C)(C)C)cc1	1%	-11%	-2%	14%	/	-1%
Cn1ccnc1SCC(=O)Nc1cc(Cl)ccc1Cl	/	-4%	/	/	-2%	/
Cc1ccc(-n2ncc(C(=O)NCc3cccs3)c2C2CCN(C(=O)OC(C)(C)C)CC2)cc1C	/	-3%	/	/	/	/
CCc1cccc2c(C(=O)COC(=O)/C=C/c3ccc(O)c(OC)c3)c[nH]c12	0%	?	-2%	21µM*	11%	-2%
CCc1ccc2occ(CC(=O)NCc3ccccc3)c2c1	/	?	/	/	-20%	/
